GluA2 TARP mod – GluA2-stargazin AMPA receptor complex modulation | O88602+P19491 | HEK293 GluA2+stargazin, membrane potential dye (FDSS), glutamate EC50; hits were called plate by plate, in both directions | calls only at 30 µM | 40,000 tested, 3.5% active | AID 1259245;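 active = any of four per-well response measures lying three or more SD from its plate-wide compound average, in either direction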
Target sequence (O88602 whole entry, looked up): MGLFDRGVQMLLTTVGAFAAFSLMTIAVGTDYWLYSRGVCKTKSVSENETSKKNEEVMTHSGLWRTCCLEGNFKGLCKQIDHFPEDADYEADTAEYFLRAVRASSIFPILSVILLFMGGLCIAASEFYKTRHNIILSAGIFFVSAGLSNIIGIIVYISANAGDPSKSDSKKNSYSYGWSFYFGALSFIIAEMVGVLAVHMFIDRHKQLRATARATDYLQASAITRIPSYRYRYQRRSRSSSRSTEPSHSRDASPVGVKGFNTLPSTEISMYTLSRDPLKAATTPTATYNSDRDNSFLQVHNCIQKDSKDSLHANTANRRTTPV
Target sequence (P19491 whole entry, looked up): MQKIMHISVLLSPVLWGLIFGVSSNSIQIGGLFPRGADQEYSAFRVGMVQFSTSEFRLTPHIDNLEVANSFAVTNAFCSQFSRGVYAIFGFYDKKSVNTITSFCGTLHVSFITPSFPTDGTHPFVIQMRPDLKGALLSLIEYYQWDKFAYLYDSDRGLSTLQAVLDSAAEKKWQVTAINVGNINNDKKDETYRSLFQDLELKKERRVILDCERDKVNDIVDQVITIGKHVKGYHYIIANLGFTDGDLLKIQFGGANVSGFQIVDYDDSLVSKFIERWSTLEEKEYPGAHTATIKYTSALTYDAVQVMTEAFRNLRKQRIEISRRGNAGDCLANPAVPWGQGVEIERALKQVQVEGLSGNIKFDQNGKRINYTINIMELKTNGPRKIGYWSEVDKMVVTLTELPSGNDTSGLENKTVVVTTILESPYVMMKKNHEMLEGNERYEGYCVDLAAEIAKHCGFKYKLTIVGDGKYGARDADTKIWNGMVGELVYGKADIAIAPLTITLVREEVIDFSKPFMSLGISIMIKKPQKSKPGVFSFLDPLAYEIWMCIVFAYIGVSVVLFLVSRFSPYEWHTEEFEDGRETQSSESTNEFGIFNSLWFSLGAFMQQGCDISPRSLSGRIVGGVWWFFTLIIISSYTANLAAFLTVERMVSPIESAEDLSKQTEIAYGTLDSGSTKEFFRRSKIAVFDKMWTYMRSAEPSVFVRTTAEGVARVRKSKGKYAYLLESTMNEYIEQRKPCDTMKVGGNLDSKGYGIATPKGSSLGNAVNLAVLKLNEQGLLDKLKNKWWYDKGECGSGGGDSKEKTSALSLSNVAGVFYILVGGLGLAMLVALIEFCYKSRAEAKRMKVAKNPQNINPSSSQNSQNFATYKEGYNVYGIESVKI
GIRK2 act – GIRK2 channel activators by thallium flux; 34,000 tested, under 10 active; HEK293 GIRK2/NPY4 cells, thallium flux fluorescence; activation (% efficacy), % for hits at 37.5 µM; P48051;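 active = primary screen hit, no activity in plain HEK293 cells, and in GIRK2-only cells above 5% efficacy rising with concentration; inactive = the rest, including fluorescent compounds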;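 also: efficacy is normalized control-subtracted fluorescence 15 s after thallium addition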
The depositor's hits bear a star; i = inactive; . = no result given; + = active, no number. The entries come from a sample that favours hits as a whole.

SMILES	GluA2 TARP mod	GIRK2 act
Cc1ccc(CNC(=O)Cn2cc(-c3ccccc3)c(N3CCOCC3)n2)cc1C	.	i
O=C(/C=C/c1ccc([N+](=O)[O-])cc1)N(CCN1CCOCC1)c1nc2ccccc2s1	i	.
O=S(=O)(c1ccc(Cl)s1)N1CCN(Cc2nc(-c3cccs3)cs2)CC1	i	i
COc1ccc(S(=O)(=O)/N=C2/C=C(Nc3cccc(C)c3)C(=O)c3ccccc32)cc1	+	.
CCCc1ccc(S(=O)(=O)NCC2CCN(C3CCCC3)CC2)cc1	+	.
O=C1CC(c2nc3ccccc3n2Cc2ccc(F)cc2)CN1Cc1ccc(F)cc1 (configuration not stated)	i	.
Cn1c(=O)c2cc(NC(=O)c3ccc(F)cc3)c(=O)oc2n(C)c1=O	i	i
O=C(NCCn1ncc2c(N3CCOCC3)ncnc21)c1ccco1	i	i
COc1cc(C(=O)Oc2ccc3c(c2)O/C(=C\c2cccs2)C3=O)cc(OC)c1OC	i	.
O=S(=O)(c1ccc(F)c(Cl)c1)N1CCCN(CCn2cccn2)CC1	i	i
O=C(NCc1ccc(OC(F)(F)F)cc1)C1CN(C(=O)c2c[nH]c3ccccc23)C1	i	i
Cc1ccc(CNC(=O)CC2Nc3cc(C)c(C)cc3NC2=O)cc1 (configuration not stated)	+	.
CCN1CC(c2nc3ccccc3n2CC(=O)N2CCCCC2)CC1=O (configuration not stated)	.	i
CCOC(=O)N1CCc2c(sc(NC(=O)c3ccn(C)n3)c2C(=O)OC)C1	+	i
COc1ccc(C(=O)Nc2cc3c4c(c2)CCC(=O)N4CCC3)cc1	i	i
CN1CCN(CC(O)COC2CCCC2)CC1 (configuration not stated)	i	i
CCOc1ccccc1C(=O)N1CCN(c2ncnc3c2nnn3C)CC1	i	i
COc1cccc(N2CC(c3nc4ccccc4n3Cc3ccccc3)CC2=O)c1 (configuration not stated)	i	.
Cc1ccsc1C(O)CNC(=O)C1c2ccccc2Oc2ccccc21 (configuration not stated)	+	i
COc1ccc(-c2ccc(=O)n(CCCC(=O)N3CCN(c4ccccc4)CC3)n2)cc1	i	i
O=C1CC(c2nc3ccccc3n2Cc2ccc(F)cc2)CN1Cc1ccccc1 (configuration not stated)	+	.
CCCCN1C(=O)CCc2cc(NC(=O)c3ccc(OCC)c(OCC)c3)ccc21	i	i
O=S(=O)(Cc1ccccc1)NCC(c1ccco1)N1CCOCC1 (configuration not stated)	i	i
COc1cccc(C(=O)Nc2nnc(-c3cc(OC)c(OC)c(OC)c3)o2)c1	+	.
O=C(Nc1ccc(CC(=O)N2CCCC2)cc1)c1cccc(C(F)(F)F)c1	i	i
SMILES	GluA2 TARP mod	GIRK2 act
O=C(CSc1nc(-c2ccc(Cl)cc2)cs1)N1CCN(c2ccccn2)CC1	i	i
Cc1cc(N2CCC(Cc3ccccc3)CC2)nc(-n2cc([N+](=O)[O-])cn2)n1	i	i
C=C(Br)Cn1c(C2CC(=O)N(CCCC)C2)nc2ccccc21 (configuration not stated)	i	i
CNC(=O)CCc1csc(NC(=O)c2ccc[nH]c2=O)n1	i	i
CCOC(=O)c1c(SCc2ccccc2)nc(=O)[nH]c1C	+	i
O=S(=O)(NCC#CCN1CCc2ccccc2C1)c1cccc(Cl)c1	i	i
COc1ccc(-n2nnnc2SC(C)C(=O)Nc2cccc(Cl)c2)cc1 (configuration not stated)	i	.
CCOc1ccc(-n2nnnc2SC(C)C(=O)Nc2cccc(OC)c2)cc1 (configuration not stated)	+	.
COCC(C)(O)CNC(=O)c1ccc(Cl)cc1 (configuration not stated)	+	i
Cc1cc(C)c(S(=O)(=O)N2CCN(c3cccc(C)c3C)CC2)c(C)c1	+	.
CCc1nnsc1C(=O)Nc1ccc(S(N)(=O)=O)cc1	i	i
CC(=O)Nc1ccc(NC(=O)CSc2nc(=O)n(CCCO)c3c2CCCC3)cc1	i	i
Cc1ccc(S(=O)(=O)NCC(O)(c2ccco2)C2CC2)cc1Cl (configuration not stated)	i	i
Cn1cccc1C(CNC(=O)C(=O)NCc1ccc(F)cc1)N1CCOCC1 (configuration not stated)	i	i
Cc1ccc(CNC(=O)CSc2nnc(-c3ccncc3)o2)cc1	i	i
CS(=O)(=O)c1ccc(NC(=O)C2CN(c3nc4c(F)cccc4s3)C2)cc1	i	i
CCOc1ccccc1NC(=O)Cn1c(C)cc(C)c(-c2nc(-c3ccc(Cl)cc3)no2)c1=O	+	.
CCN(C(=O)Cn1cc(-c2ccccc2)c(N2CCOCC2)n1)c1cccc(C)c1	+	i
CCCCn1cnc2c(-c3ccccc3)cn(CC(=O)N3CCN(c4ccccc4)CC3)c2c1=O	i	i
CCn1c(SCc2nc(-c3ccc(OC)cc3OC)no2)nc2ccccc2c1=O	i	.
CCN1CCN(CCCNC(=O)C(=O)c2c[nH]c3ccccc23)CC1	i	.
COCC(C)NC(=O)C(=O)Nc1c2c(nn1-c1ccc(OC)cc1)CS(=O)(=O)C2 (configuration not stated)	i	i
O=S(=O)(NCC(O)c1ccc(C(F)(F)F)cc1)c1ccc(OC(F)(F)F)cc1 (configuration not stated)	+	.
O=C(NCC1CCN(C(=O)COc2ccccc2)CC1)Nc1cccc(C(F)(F)F)c1	+	i
CS(=O)(=O)N1CCCCC1C(=O)N(Cc1ccccc1)Cc1ccccc1 (configuration not stated)	+	i
SMILES	GluA2 TARP mod	GIRK2 act
Cc1cc(N2CCN(C(=O)COc3ncccn3)CC2)nc(N2CCCCC2)n1	.	i
COc1ccc(S(=O)(=O)CCC(=O)Nc2ccccc2Oc2ccccc2)cc1	i	i
COc1cccc(C(=O)Nc2nc3ncccc3cc2-c2ccccc2)c1	+	i
O=C(c1cccc(F)c1)N1CCN(c2cc(-c3ccccc3)[nH]n2)CC1	.	i
Cc1ccc(C(=O)N2CCCc3ccccc32)cc1S(=O)(=O)N1CCOCC1	+	.
N#Cc1ccccc1NC(=O)CCCS(=O)(=O)c1ccccc1	i	i
Cc1ccc(S(=O)(=O)N(C)c2ccsc2C(=O)Nc2cccc(C(C)C)c2)cc1	i	i
COc1ccc(C2(CNS(=O)(=O)c3cccnc3)CCCC2)cc1	i	i
Cc1csc(NC(=O)c2ccc(S(=O)(=O)Nc3ccc(OC(F)(F)F)cc3)o2)n1	+	i
COc1ccc(NS(=O)(=O)c2c(C)cc(C)c(N(C)S(C)(=O)=O)c2C)cc1	+	i
CCNc1cc(C)nc(NCCNC(C)=O)n1	.	i
CC(C)(C)OC(=O)N1CCC(CO)CC1	i	i
CC1=NN(c2ccccc2)C(=O)C1C(=O)c1ccc(C)c(C)c1 (configuration not stated)	+	i
CCOC(=O)CCC(=O)Nc1ccc(C)c(N2CCCCC2=O)c1	i	i
NC(=O)C1CCN(C(=O)c2ccc3c(=O)n(Cc4ccccc4Cl)c(=S)[nH]c3c2)CC1	i	i
C=CCN1C(=O)SC(CC(=O)Nc2ccc([N+](=O)[O-])cc2)C1=O (configuration not stated)	+	i

Screening results (PubChem)
